# L3MBTL1 block = L3MBTL1 (human) inhibition. AlphaScreen L3MBTL1–H3K9me1 peptide binding. Potency, µM (titrated, usually from 57.1 µM), for the others: at the top dose activity, negative = inhibition, usual class: inhibitors. 0.66% of 230,000 active. AID 485360; also: % is scaled to controls: 0 for no effect and ±100 for the full control effect; nearly all actives have a fitted effect of over 60% in size
#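 L3MBTL1 50 nM + b-AHA-H3(1-15)K9me1 75 nM, 30 min RT; compound added, 30 min RT; streptavidin donor/Ni-chelate acceptor beads 10 ug/mL each final, 30 min RT dark; AlphaScreen read.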
# Pol kappa inh = DNA polymerase kappa (human) inhibition; purified Pol kappa, fluorescent DNA synthesis assay, 10 min; Potency, µM (highest dose often 107 µM), without a hit: top-dose activity, negative = inhibition, actives largely listed as inhibitors; 0.53% of 400,000 active; also: % is scaled to controls: 0 for no effect and ±100 for the full control effect
#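 Fluorescent qHTS in 1536-well format: enzyme (10 nM) and compound sat 15 min at room temperature before 50 nM substrate (final) was added. Signal taken at 0 and 10 min; no-enzyme buffer wells were negative controls.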
# WRN helicase inh = WRN helicase (human) inhibition; WRN helicase unwinding, fluorescent forked duplex, kinetic; Potency, µM (series often up to 114 µM), for inactives: top-dose activity change, negative = inhibition, usual class: inhibitors; 0.46% of 360,000 active; AID 651768; also: % is scaled to controls: 0 for no effect and ±100 for the full control effect; nearly all actives have a fitted effect of over 55% in size
#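 WRN at 20 nM final was preincubated with compound for 15 min at room temperature; reaction started with 100 nM forked duplex oligonucleotide carrying fluorophore and quencher plus 2 mM ATP (final). Unwinding followed kinetically by red fluorescence (ex 525/em 598 nm).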
# Pol iota inh = DNA polymerase iota (human) inhibition. Pol iota fluorescent replication assay, 10 min. Q9UNA4. Potency, µM (doses to about 115 µM), for inactives: at the highest dose activity, negative = inhibition, most hits filed as inhibitors. AID 588590. 1% of 390,000 active
#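 Fluorescent replication assay read twice, at 0 min and 10 min after adding 50 nM (final) substrate. Enzyme (10 nM) and compounds were first incubated 15 min at room temperature; enzyme-free buffer wells were negative controls.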
# Pol beta inh = DNA polymerase beta (human) inhibition. P06746. Pol beta primer extension/strand displacement, fluorescence kinetic. Potency, µM (top dose mostly 114 µM), without a hit: at the highest dose activity change, negative = inhibition, most hits filed as inhibitors. 1.3% of 340,000 active; also: % is scaled to controls: 0 for no effect and ±100 for the full control effect
#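 Reaction started by 50 nM substrate onto compound-treated Pol beta (10 nM, 15 min preincubation, room temperature); plates read at 0 min and 10 min. Normalized concentration-effect data fitted by four-parameter Hill equation.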
# Pol eta inh = inhibitors of human DNA polymerase eta. 1.2% of 390,000 active. AID 588591. Potency, µM (titrated, usually from 114 µM), inactives show at the highest dose activity change, negative = inhibition, most hits filed as inhibitors. recombinant Pol eta, fluorescent DNA replication assay. Q9Y253; also: % is scaled to controls: 0 for no effect and ±100 for the full control effect
#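 Pol eta (10 nM) was preincubated with compounds for 15 min at room temperature, after which fluorescent replication substrate (50 nM final) was added to start the reaction. Fluorescence was read kinetically at 0 and 10 min.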
# * = called active by the depositor; ? = inconclusive; · = no result given; [ ] = remark or other dose. This is a sample that favours compounds with a hit; in the whole collection about 2.5% have one here. Calls follow the shape of the dose curve; as a rule, active = well fitted curve in the direction sought with a large enough effect; inconclusive = small, poorly fitted or top-dose-only effect, or another doubt; inactive = no such curve, though single readings can be large; an effect the other way counts as inactive or inconclusive. Potency is read from the fitted curve at half-maximal effect.
SMILES,L3MBTL1 block,Pol kappa inh,WRN helicase inh,Pol iota inh,Pol beta inh,Pol eta inh
O=c1cc(-c2ccc(Br)cc2)[nH][nH]1,-21%,4%,0%,91%,12%,-5%
C#Cc1ccc([C@@H]2C=C(C(=O)OCC=C)O[C@H](OCCCCO)C2)cc1,0%,?,-20%,?,18µM*,?
Cc1ccc2nc(-c3ccc(N=Nc4cc(S(=O)(=O)O)c5ccccc5c4O)cc3)sc2c1S(=O)(=O)O,·,20µM*,·,25µM*,·,·
Cc1nc2c(C(=O)NCCC(C)C)c[nH]n2c(=O)c1Cc1ccccc1F,2%,-12%,-9%[57.1 µM],?,71µM*,-3%
CCOC(=O)c1cnc(-n2nc(C)cc2C)nc1Oc1ccccc1F,·,-4%,-27%,79%,-18%,-13%
COC(=O)c1sccc1NC(=O)CSc1cc(Cl)ccc1Cl,26%,-10%,-27%[57.1 µM],-7%,2%,-14%
COc1ccc(C(=O)NCCCSC)cc1OC1CCN(C(C)C)CC1,1%,8%,-3%,22%,7%,-14%
O=C(Nc1nnc(S(=O)(=O)N2CCCCC2)s1)c1cccc(Br)c1,?,-17%,-6%,?,-19%,45µM*
CCCOc1ccc(/C=c2\sc3nc(-c4ccco4)nn3c2=O)cc1OCC,-23%,?,?,22µM*,?,?
CCOC(=O)C1CCN(c2ncnc3c2cnn3C)CC1,·,-5%,7%,-7%,79µM*,-7%
C=CCn1c(Sc2ncc([N+](=O)[O-])s2)n[nH]c1=O,2%,-7%,-35%,10µM*,-1%,-7%
Brc1ccc(-c2nn3c(-c4ccco4)nnc3s2)o1,-15%,?,?,?,45µM*,?
CCCCOC(=O)COc1ccc(Cl)cc1Cl,40%,5%,-3%,5%,·,-5%
CCOc1ccc(CNC(=O)c2cc3c(=O)n(Cc4cccs4)ccc3nc2C)cc1,·,12%,·,?,13µM*,16%
CCn1c(SCC(=O)N/N=C/c2ccc(C)s2)nc2ccccc21,3%,-7%,-6%,-3%,26%,-13%
CCOc1ccc(N2C(=O)c3cccnc3C2Nc2ccc(Cl)cc2)cc1 (stereo not drawn),-1%,2%,-3%,?,7%,-6%
Nc1nc(SCC(=O)Nc2ncc(Cl)cc2Cl)n[nH]1,-9%,-41%,-12%[11.6 µM],79µM*,·,?
CCOC(=O)c1c(C)c(C(=O)NCc2ccco2)c(C)n1CC,·,5%,-3%,16%,-1%,2%
COc1ccccc1CNC(=O)c1cnccn1,·,?,-16%[57.1 µM],?,40µM*,71µM*
COc1ccc(-c2cc3c(=O)n(CC(=O)Nc4ccc(Cl)cc4)ncn3n2)cc1,·,5%,1%,21%,13%,-15%
COc1ccc2c(c1)oc(=O)c1c3ccccc3[nH]c21,35%,-26%,-1%,-26%,22µM*,-12%
O=C(CCS(=O)(=O)c1ccccc1)Nc1ccc(Cl)cn1,·,-17%,-9%[57.1 µM],17%,32µM*,-4%
COc1ccc(-c2nc3ccccc3c(=O)n2N)cc1,3%,-12%,-3%,20%,56µM*,9%
C[C@H](CO)N1C[C@H](C)[C@@H](CN(C)C(=O)Nc2ccc3c(c2)OCO3)Oc2ccc(NC(=O)Cn3cnnn3)cc2C1=O,4%,13%,3%,26%,·,-5%
N#Cc1nc(NCC(F)F)nc(Nc2cc(F)cc(F)c2)n1,-16%,10%,·,19%,·,-20%
CCNc1nc(NCC)nc(C(=O)NN)n1,4µM*,14%,-9%,-6%,3%,-9%
O=C(N/N=C1\CCc2ccccc21)c1ccccc1Cl,-3%,-13%,-2%,50%,15%,-16%
O=S1(=O)CCO[C@H]2Cc3ccccc3[C@H]2N1Cc1ccc(Cl)cc1,2%,-1%,-1%,-22%,-10%,-12%

# Screening data as filed in PubChem.
